Test results as given in PubChem BioAssay AID1347055 (National Center for Advancing Translational Sciences (NCATS), 2019).
Hit rate of the full screen: of about 54,000 compounds, about 120 (0.22%) were called active. About 8% were inconclusive and are not listed. Calls come from the whole dose curve; as a rule, active = well fitted inhibition curve with a large enough effect; inconclusive = small, poorly fitted or top-dose-only effect, or effect the other way; inactive = flat fitted curve, though single readings scatter. For the sample, actives were picked, then their nearest neighbours and some compounds at random.

Target: Fumarate hydratase, mitochondrial (Homo sapiens) (UniProt P07954)
Assay: Identification of activators of human fumarate hydratase by quantitative high-throughput screening; note: the screen sought activators but most active calls are inhibition curves; nearly all actives have a fitted effect of over 45% in size
Details: FH coupled MDH/diaphorase resazurin fluorescence, 15 min; series mostly up to 79.9 µM; activity change, negative = inhibition: at the top concentration
Excerpt: Fumarate hydratase (FH) is a metabolic enzyme that is part of the Krebs-cycle, and reversibly catalyzes the hydration of fumarate to malate. Mutations of the FH gene have been associated with fumarate hydratase deficiency (FHD), hereditary leiomyomatosis, renal cell cancer (HLRCC), and other diseases. Currently there are no high-quality small molecule probes for studying human fumarate hydratase. To address this, we developed a quantitative high throughput screening (qHTS) FH assay and screened a total of 57,037 compounds in dose-response. While no inhibitors of FH were confirmed, a series of phenyl-pyrrolo-pyrimidine-diones (12 compounds) were identified as activators of human fumarate hydratase. […] The binding of two compounds from the series to human fumarate hydratase was confirmed by microscale thermophoresis. The low hit rate in this screening campaign confirmed that FH is a "tough target" to modulate, and the small molecule activators of human fumarate hydratase reported here may serve as a starting point for further optimization and development into cellular probes of human FH and potential drug candidates.
For primary high-throughput screen, 3 ul of FH solution (containing 13.33nM human fumarate hydratase, 13.33IU/ml malic dehydrogenase, 0.2mM NAD, 0.067mg/ml diaphorase and 0.067mM resazurin in the assay buffer (50 mM Tris pH 8.0, 5 mM MgCl2, 0.01% Brij 3) was dispensed into each well in a black solid bottom 1536-well assay plate (Greiner Bio-One) using a BioRAPTR FRD dispenser (Beckman Coulter, Brea, CA). A 1536-well pintool dispenser outfitted with 20 nl pins (Wako Automation, San Diego, CA) was used to transfer 20 nL of DMSO-solubilized compound (Cherrypick plates) to each 1536-well assay plate. Each compound was screened at five concentrations: 15 nM, 151 nM, 1.5 uM, 15.4 uM, 76.9 uM. Following compound transfer, plates were incubated in room temperature for 10 minutes. 1 uL of substrate solution containing fumaric acid (160 uM) was dispensed via BioRAPTR FRD to initiate the reaction. Plates were immediately transferred to a ViewLux microplate imager (PerkinElmer, Waltham, MA), and any resulting resorufin fluorescence was measured (exitation/emission, 525/598 nm) at 0 and 15 minutes. The exposure time is 1 second. Fluorescence from each well was normalized using enzyme-free and DMSO-treated control wells on each plate, and changes in fluorescence (delta RFU) were calculated using the difference in fluorescent signal for each well at 15 minutes versus 0 minutes.
% is set by controls: 0 for no effect and ±100 for the full control effect.

Chain of Fumarate hydratase, mitochondrial (Homo sapiens) (P07954 whole entry, looked up): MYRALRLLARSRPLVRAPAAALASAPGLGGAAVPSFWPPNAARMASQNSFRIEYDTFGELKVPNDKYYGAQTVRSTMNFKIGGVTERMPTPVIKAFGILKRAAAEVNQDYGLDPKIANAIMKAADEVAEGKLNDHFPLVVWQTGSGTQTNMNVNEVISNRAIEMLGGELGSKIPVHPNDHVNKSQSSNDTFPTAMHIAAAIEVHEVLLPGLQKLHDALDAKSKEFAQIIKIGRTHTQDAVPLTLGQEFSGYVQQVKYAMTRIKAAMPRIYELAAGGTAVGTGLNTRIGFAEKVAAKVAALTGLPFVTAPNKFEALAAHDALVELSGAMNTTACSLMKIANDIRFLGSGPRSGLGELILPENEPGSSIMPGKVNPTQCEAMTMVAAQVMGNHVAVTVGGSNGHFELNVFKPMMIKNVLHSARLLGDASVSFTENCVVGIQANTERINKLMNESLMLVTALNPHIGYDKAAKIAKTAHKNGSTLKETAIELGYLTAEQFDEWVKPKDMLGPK

Activity change, negative = inhibition, inactive:
CCN(Cc1ccccc1)C(=O)CCS(=O)(=O)c1ccc2c(c1)oc(=O)n2C -6.23%
COc1cc(Nc2nc3ccccc3nc2NS(=O)(=O)c2cccc(NC(=O)c3ccc(C)c(OC)c3)c2)cc(OC)c1 -14.2%
Cc1nc2c(C(F)(F)F)cccc2nc1-c1ccc(-c2cccc(S(C)(=O)=O)c2)cc1 0.357%
CC1(C)CCC2(C(=O)OC3OC(COC4OC(CO)C(O)C(O)C4O)C(O)C(O)C3O)CCC3(C)C(=CCC4C5(C)CCC(O)C(C)(C(=O)O)C5CCC43C)C2C1O (configuration not stated) -1.76% [at 20.6 µM]
CC(O)C1CCC2C3CCC4CC(OC5OC(C(=O)O)C(O)C(O)C5O)CCC4(C)C3CCC12C (configuration not stated) -5.83%
C/C=C(\C)C1C(C)=CC2CCC(OS(=O)(=O)O)C(C)C2C1/C=C/C=C/C(=O)O (configuration not stated) -1.4% [at 53.3 µM]
COc1cc(O)c(C(=O)CCc2ccc(O)cc2)c(O[C@@H]2O[C@H](CO)[C@@H](O)[C@H](O)[C@H]2O)c1 -13.3% [at 53.3 µM]
CCOc1cc(/C=C(\C#N)C(=O)Nc2ccccc2C)ccc1OCc1cc(=O)n2nc(CC)sc2n1 -13.3%
CC(=O)c1cnc2ccc(-c3cc(Cl)c(O)c(Cl)c3)nc2c1NC1CCC(CN(C)C)CC1 (configuration not stated) -1.45% [at 0.673 µM]
Cc1cc(C)c(-n2cc(C)c3c(Cl)nc(C)nc32)c(C)c1 -2.66%
COc1ccccc1-c1c[nH]c2ncc(-c3cncc(C(=O)N(C)C)c3)cc12 3%
Cc1cc(Br)ccc1NC(=O)Cn1cnc2sc(C)c(S(=O)(=O)N3CCN(C)CC3)c2c1=O 3.35%
CNC(=O)c1ccc(-c2nc(CN3CCc4ccccc43)c(C)o2)cc1 -16.3%
CCOc1ccc(CNC(=O)c2cc(-c3ccc(Cl)s3)nc3ccccc23)cc1 12.2%
Fc1ccc(-c2nc(-c3ccccc3F)[nH]c2-c2ccncc2)cc1 -0.997%
C=C1CCC2C(C)(COC(C)=O)CCCC2(C)C1CCC(C)CC(=O)O (configuration not stated) -0.374% [at 53.3 µM]
CC(=O)N1c2ccc(S(=O)(=O)N3CCCCCC3)cc2CC1C(=O)NCc1ccccc1C (configuration not stated) 1.03%
Cc1nn(C(=O)c2c(F)cccc2F)c(C)c1S(=O)(=O)N1CCOCC1 3.28%
CCCCC1CCN(CCCN2C(=O)CCc3ccccc32)CC1 -0.254%
Cc1ccc(-c2nnc3c4ccccc4c(C)nn23)cc1NC(=O)c1cccc(Br)c1 3.86%
CC1CCC2C(C)(C)C(O)CCC2(C)C12Cc1c(O)cc3c(c1O2)CN(C(CCC(N)=O)C(=O)O)C3=O (configuration not stated) -1.12% [at 53.3 µM]
Cc1cc(C)c2oc(C(=O)Nc3ccc(S(=O)(=O)N(C)c4ccccc4)cc3)cc(=O)c2c1 -17.4%
O=C(Nc1ccc2nc(SCC(=O)N3CCCc4ccccc43)sc2c1)c1ccc(F)cc1 -6.95%
CCOC(=O)CSc1nc2c(sc3ccccc32)c(=O)n1CCCN1CCCC1 -0.602%
COc1ccc(OC)c(CNC(=O)c2c3c(nc4ccccc24)C(=O)N(C2CCCCC2)C3)c1 -6.19%
O=S(=O)(c1ccc(Cl)cc1)c1nnn2c1nc(NC1CCCC1)c1sccc12 -1.98%
CNc1ccc(-c2nc(-c3ccccc3C)no2)cc1[N+](=O)[O-] 0.855%
Cc1ccc(C)c(Cn2c(C(=O)O)c(CNCc3cccs3)c3ccccc32)c1 -18.3%
CC(O)COc1ccccc1 (configuration not stated) -10.1% [at 53.3 µM]
O=C(O)CC1CCC(c2ccc(-c3ccc(Nc4ccc(C(F)(F)F)nc4)cn3)cc2)CC1 (configuration not stated) -2.5%
COc1cc(C(C)=O)c(OC)c2c1OC(C)(C)C=C2 0.675%
CC(F)(F)CN1CCOc2c(nn(-c3ccccc3Cl)c2-c2ccc(Cl)cc2)C1=O -12.3%
Cc1cc(C)c2sc(NC(=O)c3ccc(S(=O)(=O)N4CCCC4)cc3)nc2c1 3.95%
CC/C(=C(/CC)c1ccc(O)c(CN(CC)CC)c1)c1ccc(O)c(CN(CC)CC)c1 -1.42%
CC(C)CC(=O)O[C@@H]1O[C@H](CO)[C@@H](O[C@H]2O[C@H](C)[C@@H](N[C@H]3C=C(CO)[C@@H](O[C@H]4O[C@H](CO)[C@@H](O[C@H]5O[C@H](CO)[C@@H](O[C@H]6O[C@H](CO)[C@@H](O)[C@H](O)[C@H]6O)[C@H](O)[C@H]5O)[C@H](O)[C@H]4O)[C@H](O)[C@H]3O)[C@H](O)[C@H]2O)[C@H](O)[C@H]1O 8.78% [at 20.6 µM]
CC(=O)O[C@@H]1CC2C(C)(C)C(=O)C=C[C@]2(C)C2CC[C@]3(C)C(=CC(=O)[C@@H]3c3ccoc3)[C@@]21C (some centres not stated) 8.3% [at 53.3 µM]
CC(C)(OC1OC(CO)C(O)C(O)C1O)C1CCC(O)(CO)C2CC(O)C(C)(O)C2C1 (configuration not stated) 8.59% [at 53.3 µM]
